Test results: PubChem BioAssay (NCI)
This is part of a sample that, as a whole, favours compounds with a hit. Of some 79,000 tested, about 15% had one in any assay. No stated cut-off is given here; in the data, active means growth inhibition above about 70%; inactive means the rest.

What was measured:
[1] = NCI Yeast Anticancer Drug Screen. Data for the rad50 strain (AID 155);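 further: 0% = growth of vehicle-only cultures of the same strain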; conditions: S. cerevisiae rad50 strain growth inhibition; at 50.0 µM; active compounds read high
In short: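 Inhibition values express reduced yeast growth in compound-treated cultures relative to vehicle-treated controls.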

[2] = NCI Yeast Anticancer Drug Screen. Data for the mec2-1 strain (AID 157); conditions: S. cerevisiae mec2-1 strain, at 50.0 µM, active compounds read high
In short: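 Each compound was tested on mec2-1 yeast, a strain altered in DNA damage repair or cell cycle control. Growth inhibition is reported relative to vehicle.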

[3] = NCI Yeast Anticancer Drug Screen. Data for the sgs1 mgt1 strain (AID 161);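 further: 0% = growth of cultures given vehicle only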; conditions: S. cerevisiae sgs1 mgt1 strain, at 50.0 µM, active compounds read high
In short: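 Inhibition of yeast growth, normalised to vehicle-treated controls, is reported for a strain bearing genetic alterations in DNA damage repair.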

[4] = NCI Yeast Anticancer Drug Screen. Data for the cln2 rad14 strain (AID 165);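 further: 0% = growth equal to vehicle treated cultures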; conditions: S. cerevisiae cln2 rad14 strain, at 50.0 µM, active compounds read high
In short: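 Test compounds were added to cln2 rad14 yeast cultures; inhibition of growth was then determined by comparison with vehicle treatment.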

[5] = NCI Yeast Anticancer Drug Screen. Data for the bub3 strain (AID 167); conditions: S. cerevisiae bub3 mutant strain, at 50.0 µM, active compounds read high
In short: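 Steps: expose the mutant yeast strain to compound; grow alongside vehicle-treated cultures; measure growth; express inhibition against the vehicle cultures.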

[6] = NCI Yeast Anticancer Drug Screen. Data for the mlh1 rad18 strain (AID 175); conditions: S. cerevisiae mlh1 rad18 strain growth inhibition; at 50.0 µM; active compounds read high
In short: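 Inhibition values reflect reduced growth of mutant yeast versus vehicle-treated controls following compound exposure; the mutations affect DNA damage repair.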

Measured: growth inhibition

Oc1c(CN2CCOCC2)cc(CN2CCOCC2)cc1CN1CCOCC1
inactive: [1] 7.7% | [2] 0.5% | [3] -5.4% | [4] 2.2% | [5] 6.6% | [6] 6.55%

Cn1c(=O)c(C#N)c2n(C)c3ccccc3n2c1=O
inactive: [1] 64.8% | [2] 17.4% | [3] 13.8% | [4] 2.25% | [5] -36.1% | [6] -0.15%

COc1ccc(-c2c(C#N)c(S)n(NS(=O)(=O)c3ccccc3)c(=O)c2C#N)cc1
inactive: [1] 16.8% | [2] 56.7% | [3] 43.7% | [4] -1.5% | [5] 34% | [6] 58%

c1ccc(SCN(CSc2ccccc2)c2ccccc2)cc1
inactive: [1] -1.35% | [2] 26.9% | [3] 13.8% | [4] 66.8% | [5] 22.1% | [6] 14.8%

Cc1c(I)sc(I)c1I
inactive: [1] 39.6% | [2] 1.75% | [3] 30.9% | [4] 12.9% | [5] 4.1% | [6] 12.6%

O=C1OC(c2cccc(C(F)(F)F)c2)c2ccc3ccccc3c21 (stereo not given)
inactive: [1] 14.3% | [2] -0.45% | [3] 10.7% | [4] 18.1% | [5] 10.8% | [6] 22.8%

CCCOC(=O)C1(C)CCC(=O)O1 (stereo not given)
inactive: [1] 3.7% | [2] 6.1% | [3] 23.4% | [4] -19.9% | [5] -13.2% | [6] -8.85%

CN(C)[C@@H]1C(=O)C(C(=O)NCNc2cccc(C(=O)O)c2C(=O)O)=C(O)[C@@]2(O)C(=O)C3=C(O)c4c(O)cccc4[C@@](C)(O)[C@H]3C[C@@H]12
inactive: [1] 2.95% | [2] 6.45% | [3] 21.8% | [4] -17.2% | [5] -1.1% | [6] 31.4%

N#Cc1cc2c(cc1C#N)SCCSCCCSCCS2
inactive: [1] 1.2% | [2] 5% | [3] 1.05% | [4] 22.4% | [5] 6% | [6] -24.8%

NC(=S)N/N=c1\cc(C(=O)Nc2ccc([N+](=O)[O-])cc2[N+](=O)[O-])oc2ccccc12
inactive: [1] 19.1% | [2] 26.3% | [3] 16.1% | [4] -6% | [5] 22.9% | [6] 28%

c1ccc2c(c1)CCN2CCN1CCc2ccccc21
inactive: [1] 9.4% | [2] -12.4% | [3] 20.1% | [4] -7.6% | [5] 40.2% | [6] 11.6%

CC1(O)CCCCCCC1
inactive: [1] 0.85% | [2] -3.6% | [3] 26.6% | [4] 0.7% | [5] 7.9% | [6] 7.8%

O=C(Cc1nc2ccc(Cl)cc2[nH]c1=O)c1ccncc1
inactive: [1] -2.8% | [2] -11.6% | [3] -3.55% | [4] 8.1% | [5] -24.1% | [6] 20.8%

CC/C=C(\C)C(C#N)(CCC)C(=O)OCC (stereo not given)
inactive: [1] -1.8% | [2] -34.1% | [3] -20.9% | [4] -0.75% | [5] -25.6% | [6] -31.7%

CC(C)(C)c1cc(/C=C/c2cc(/C=C/c3cc(C(C)(C)C)c(O)c(C(C)(C)C)c3)c([N+](=O)[O-])cc2[N+](=O)[O-])cc(C(C)(C)C)c1O
inactive: [1] 20.2% | [2] -0.15% | [3] 1.85% | [4] -45.7% | [5] 3.65% | [6] 5.8%

COc1cc(OC)c2cc(C(=O)c3cccc4ccccc34)c(=O)oc2c1
inactive: [1] 1.35% | [2] -22.8% | [3] 9.65% | [4] 16.9% | [5] 19.4% | [6] 13.4%

O=C1/C(=C/c2ccc(C(=O)O)cc2)CNC/C1=C\c1ccc(C(=O)O)cc1
inactive: [1] -7.4% | [2] -14.9% | [3] -3.05% | [4] -15.4% | [5] 3.8% | [6] -11.8%

CCOc1c(N=Nc2cccc([N+](=O)[O-])c2)c(C)nn1C(N)=S
inactive: [1] -42.2% | [2] -34.1% | [3] -7.85% | [4] -28.9% | [5] -3.35% | [6] -16%

Cc1ccc(S(=O)(=O)OC2C3OC(C)(C)OC3OC2C2CSC(=S=O)S2)cc1 (stereo not given)
inactive: [1] 31.6% | [2] -0.6% | [3] 21.8% | [4] 22.2% | [5] -3.15% | [6] 12.7%

O=C(Nc1cc(Cl)c(Cl)cc1Cl)N1CCOCC1
inactive: [1] 0.15% | [2] -30.7% | [3] -11.2% | [4] 5.25% | [5] -6.1% | [6] -5.15%
